Screening results from PubChem.
This is a sample that favours compounds with a hit; in the whole collection about 1.4% have one here.
CCT chaperon mod = High-Throughput Screening for Modulators of Cytosolic Chaperonin Activity. purified chaperonin ATPase assay, HTRF ADP detection, 30 min. activity change, % (test concentration not listed), hits read low. hit rate 0.3% among 360,000. AID 651819, 2012; in the data active = activity change below about -30%
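Nucleotide hydrolysis assay: TRiC at 20–40 nM final (set by batch activity) with 10 uM ATP, 30 min at 37 °C, in presence of 76 uM compound. Detection by competitive ADP HTRF, 30 min ambient.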
KCNH2 WT inh = qHTS for Inhibitors of KCHN2 3.1: Wildtype qHTS; Voltage-gated inwardly rectifying potassium channel KCNH2 (Homo sapiens), Q12809; U2OS, BacMam KCNH2, thallium flux FluxOr; active compounds read low; activity change, % at 1.84 µM; hit rate 0.37% among 340,000;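 active = maximum activity change below -70%; inconclusive = maximum activity change between -70% and -50%; inactive = maximum activity change above -50%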
Target sequence (Q12809 whole entry, looked up): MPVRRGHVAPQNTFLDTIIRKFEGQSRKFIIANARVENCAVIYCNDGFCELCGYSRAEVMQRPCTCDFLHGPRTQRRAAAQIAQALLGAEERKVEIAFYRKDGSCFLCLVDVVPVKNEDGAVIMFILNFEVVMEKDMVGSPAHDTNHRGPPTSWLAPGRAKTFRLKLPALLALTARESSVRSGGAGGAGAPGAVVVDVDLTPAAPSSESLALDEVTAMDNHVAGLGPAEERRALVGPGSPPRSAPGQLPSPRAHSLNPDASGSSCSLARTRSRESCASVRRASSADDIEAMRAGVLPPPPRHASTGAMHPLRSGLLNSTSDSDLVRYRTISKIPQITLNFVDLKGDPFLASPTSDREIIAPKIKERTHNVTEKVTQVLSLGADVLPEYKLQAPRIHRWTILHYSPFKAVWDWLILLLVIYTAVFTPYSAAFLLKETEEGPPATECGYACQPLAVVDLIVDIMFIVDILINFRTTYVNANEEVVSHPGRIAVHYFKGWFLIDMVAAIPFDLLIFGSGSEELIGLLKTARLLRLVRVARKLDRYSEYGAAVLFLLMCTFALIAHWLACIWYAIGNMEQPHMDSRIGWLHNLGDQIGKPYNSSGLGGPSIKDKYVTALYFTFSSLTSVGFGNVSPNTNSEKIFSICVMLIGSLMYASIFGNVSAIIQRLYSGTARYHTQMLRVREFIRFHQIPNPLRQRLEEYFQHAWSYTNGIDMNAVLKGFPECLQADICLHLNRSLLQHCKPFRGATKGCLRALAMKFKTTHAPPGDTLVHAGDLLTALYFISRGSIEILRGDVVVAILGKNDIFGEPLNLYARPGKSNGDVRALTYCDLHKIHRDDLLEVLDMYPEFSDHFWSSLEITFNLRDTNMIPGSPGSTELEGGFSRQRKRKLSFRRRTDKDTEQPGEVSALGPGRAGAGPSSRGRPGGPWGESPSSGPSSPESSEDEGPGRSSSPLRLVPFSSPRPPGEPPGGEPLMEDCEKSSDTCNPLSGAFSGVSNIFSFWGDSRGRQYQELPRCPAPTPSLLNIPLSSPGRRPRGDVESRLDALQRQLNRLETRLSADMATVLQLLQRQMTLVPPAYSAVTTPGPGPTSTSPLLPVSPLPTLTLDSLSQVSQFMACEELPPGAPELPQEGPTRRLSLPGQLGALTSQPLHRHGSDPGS
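U2OS cells transduced with wild-type KCNH2 virus are loaded with FluxOr dye for 45 min, and thallium flux is measured in kinetic reads before and after stimulation buffer. Rate constants are normalized to DMSO controls.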
MmCpn inh = Inhibitors of TCP-1 ring complex (TRiC) of Methanococcus maripaludis (MmCpn): qHTS | Chaperonin Mm-Cpn (Methanococcus maripaludis) | purified Mm-Cpn ATPase, ADP Transcreener TR-FRET | Potency, µM (titrated, usually from 76.9 µM), usual class: inhibitors | hit rate 0.031% among 330,000 | AID 504842, 2011; active = well fitted inhibition curve with a large enough effect; inconclusive = small, poorly fitted or top-dose-only effect; also: nearly all actives have a fitted effect of over 80% in size
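Inhibition of chaperonin ATP hydrolysis is measured as reduced ADP production, detected by competitive TR-FRET in which signal falls with ADP. Final enzyme 25 nM and ATP 10 uM, reacted 30 min at 37°C.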
Rango dissoc inh = qHTS Assay for Inhibitors of RanGTP induced Rango (Ran-regulated importin-beta cargo) - Importin beta complex dissociation; Snurportin-1 (Homo sapiens) + GTP-binding nuclear protein Ran (Homo sapiens) + Importin …; Biochemical FRET Rango-importin beta, RanGTP-induced dissociation; Potency, µM (series often up to 46.1 µM); hit rate 0.071% among 340,000; AID 540253, 2011; also: nearly all actives have a fitted effect of over 45% in size
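Rango/importin beta premix (0.1/0.25 uM final), PBS + 1 mM DTT + 0.02% Tween-20 + 0.1% BSA; cpd 5 min RT; FRET pre-read; + RanGTP-RCC1 (0.6 uM Ran, 2 mM GTP, 0.2 uM RCC1); 45 min RT; FRET post-read, ex 430, em 486/530 nm.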
KCNH2 3.1 block = qHTS for Inhibitors of KCHN2 3.1: Mutant qHTS; activity change, % (tested at about 1.8 µM); U2OS KCNH2 3.1, thallium flux FluxOr; active compounds read low; AID 720553, 2013; Potassium voltage-gated channel subfamily H member 2, brain isoform KCNH2 3.1 (human); hit rate 0.95% among 340,000;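 active = maximum activity change below -70%; inconclusive = maximum activity change from -70% to -50%; inactive = maximum activity change above -50%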;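 also: thallium influx rate constant from kinetic fluorescence after stimulation buffer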
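Normalized rate constant (relative to positive and negative DMSO controls) derived from a 2 min kinetic fluorescence read after stimulation; U2OS cells expressing the 3.1 isoform via virus at 1.77 x 10^8 /mL.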
Rango complex inh = qHTS Assay for Inhibitors of Rango (Ran-regulated importin-beta cargo) - Importin beta complex formation. Potency, µM (doses to about 92.2 µM). Rango CFP/YFP FRET sensor + importin beta, 45 min. hit rate 0.031% among 340,000. Importin subunit beta-1 (Homo sapiens), Q14974. AID 540263, 2011; also: nearly all actives have a fitted effect of over 15% in size
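FRET biosensor Rango (snurportin 1 IBB between N-terminal EYFP and C-terminal Cerulean), 50 nM in PBS/1 mM DTT/0.02% Tween-20/0.1% BSA, preincubated 5 min RT with compound; 0.125 microM importin beta added, 45 min RT, CFP/YFP FRET ratio read.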
Numbers stand for hits; . = inactive; ? = inconclusive; / = not tested or not shown. Unless noted, calls follow the shape of the full dose curve.

SMILES | CCT chaperon mod | KCNH2 WT inh | MmCpn inh | Rango dissoc inh | KCNH2 3.1 block | Rango complex inh
Cc1ccccc1-c1ccc(Nc2ccc(N3CCOCC3)cc2)nn1 | . | . | . | . | -73 | .
S=c1[nH]nc(-c2ccccn2)n1/N=C/c1ccccc1 | . | . | . | . | . | .
CCCCN1CC(=O)N2[C@H](c3ccc(Cl)cc3)[C@@H]3C(=O)N(CC)C(=O)[C@@H]3[C@]2(C)C1=O | . | . | . | . | -114.9 | .
CN(CC(=O)Nc1ccc(F)c(F)c1F)C(=O)c1ccc(-n2cncn2)c([N+](=O)[O-])c1 | . | . | . | . | . | .
CC(C)COc1ccc(C(=O)OCC(=O)N(C)CC(=O)Nc2ccc(F)cc2)cc1 | . | . | . | . | . | .
